# Laboratory results published in publication PMC7862700, “An all-to-all approach to the identification of sequence-specific readers for epigenetic DNA modifications on cytosine”.
# Key:
# Test in all cases: DAPPL (digital affinity profiling via proximity ligation, sequencing); 10 mM Tris-HCl pH 7.5, 50 mM NaCl, 1 mM DTT, 4% glycerol, room temperature, 30 min; GST-TFs on glutathione beads, 16-mer random dsDNA library, 0.1% formaldehyde crosslink after washing; high values mean tight binding
# FEV = molecular target: T1, FEV (Homo sapiens, UniProt Q99581 1-238); conditions: protein: recombinant; tags: N-terminal GST; dsDNA, one strand shown
# T1 sequence: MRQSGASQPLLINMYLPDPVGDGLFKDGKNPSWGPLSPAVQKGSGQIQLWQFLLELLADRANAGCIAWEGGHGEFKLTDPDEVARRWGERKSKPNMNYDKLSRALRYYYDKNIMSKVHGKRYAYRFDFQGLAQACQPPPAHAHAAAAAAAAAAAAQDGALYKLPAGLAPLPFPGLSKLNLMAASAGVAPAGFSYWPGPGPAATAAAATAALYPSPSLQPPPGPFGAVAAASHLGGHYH
# In short: (§1)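 Beads coated with glutathione captured GST-fused human transcription factors that had been expressed in yeast, and the factors were then given DNA barcodes and pooled with a tag-only sample. The pools were incubated with 200 nmole of a random double-stranded 16-mer DNA library in Tris/NaCl/DTT/glycerol buffer for 30 min at room temperature, washed, crosslinked with 0.1% formaldehyde and proximity-ligated with BsaI/T4 ligase at 37 °C for 1 h. PCR amplification and Illumina NextSeq500 sequencing came last. Binding signal is each hexamer's read frequency for a factor divided by its frequency for the tag-only sample.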
# ETV5 = ETV5 (Homo sapiens, UniProt P41161 1-510); conditions: protein: recombinant; tags: N-terminal GST; dsDNA, one strand shown
# Sequence of ETV5 (P41161 whole entry): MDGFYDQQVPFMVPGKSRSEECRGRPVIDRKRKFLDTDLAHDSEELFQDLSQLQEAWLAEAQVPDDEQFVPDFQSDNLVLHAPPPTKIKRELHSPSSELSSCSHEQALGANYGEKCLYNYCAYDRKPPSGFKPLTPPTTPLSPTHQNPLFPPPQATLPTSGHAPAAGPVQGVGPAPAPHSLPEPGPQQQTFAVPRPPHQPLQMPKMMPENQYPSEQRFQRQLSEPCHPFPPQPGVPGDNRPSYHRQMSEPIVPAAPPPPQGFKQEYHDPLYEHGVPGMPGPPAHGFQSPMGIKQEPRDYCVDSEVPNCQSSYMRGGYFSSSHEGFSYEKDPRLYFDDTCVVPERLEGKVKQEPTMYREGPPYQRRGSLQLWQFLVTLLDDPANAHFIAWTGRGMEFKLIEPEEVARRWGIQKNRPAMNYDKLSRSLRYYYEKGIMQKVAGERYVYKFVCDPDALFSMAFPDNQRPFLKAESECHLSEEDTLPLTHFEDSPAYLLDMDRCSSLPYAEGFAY
# In short: as §1
# HSF1 = HSF1 (Homo sapiens, UniProt Q00613 1-529); conditions: protein: recombinant; tags: N-terminal GST; chain copies: 3; dsDNA, one strand shown
# Sequence of HSF1 (Q00613 whole entry): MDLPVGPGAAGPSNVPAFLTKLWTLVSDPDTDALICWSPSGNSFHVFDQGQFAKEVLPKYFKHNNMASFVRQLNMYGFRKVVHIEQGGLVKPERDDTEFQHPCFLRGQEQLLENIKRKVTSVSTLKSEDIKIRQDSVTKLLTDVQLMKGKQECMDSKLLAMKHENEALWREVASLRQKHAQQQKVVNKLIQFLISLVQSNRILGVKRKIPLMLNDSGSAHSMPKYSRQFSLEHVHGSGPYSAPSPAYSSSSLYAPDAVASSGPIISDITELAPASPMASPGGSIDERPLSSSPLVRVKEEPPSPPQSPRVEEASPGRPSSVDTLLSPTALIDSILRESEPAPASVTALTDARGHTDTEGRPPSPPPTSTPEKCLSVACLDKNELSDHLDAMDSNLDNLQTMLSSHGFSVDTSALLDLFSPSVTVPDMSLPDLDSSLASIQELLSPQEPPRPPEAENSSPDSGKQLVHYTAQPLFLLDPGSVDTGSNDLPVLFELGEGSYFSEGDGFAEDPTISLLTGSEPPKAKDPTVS
# In short: as §1
# SPIC = molecular target: T2, SPIC (Homo sapiens, UniProt Q8N5J4 1-248); conditions: protein: recombinant; tags: N-terminal GST; dsDNA, one strand shown
# T2 sequence: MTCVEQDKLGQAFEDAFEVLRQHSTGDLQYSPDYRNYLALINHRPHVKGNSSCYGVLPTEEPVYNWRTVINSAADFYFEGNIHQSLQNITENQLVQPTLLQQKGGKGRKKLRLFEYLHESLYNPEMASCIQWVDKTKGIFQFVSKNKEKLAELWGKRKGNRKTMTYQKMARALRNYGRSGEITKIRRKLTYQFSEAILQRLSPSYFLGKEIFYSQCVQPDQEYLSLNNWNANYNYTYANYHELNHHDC
# In short: as §1
# ELF4 = ELF4 (Homo sapiens, UniProt Q99607 1-663); conditions: protein: recombinant; tags: N-terminal GST; dsDNA, one strand shown
# Sequence of ELF4 (Q99607 whole entry): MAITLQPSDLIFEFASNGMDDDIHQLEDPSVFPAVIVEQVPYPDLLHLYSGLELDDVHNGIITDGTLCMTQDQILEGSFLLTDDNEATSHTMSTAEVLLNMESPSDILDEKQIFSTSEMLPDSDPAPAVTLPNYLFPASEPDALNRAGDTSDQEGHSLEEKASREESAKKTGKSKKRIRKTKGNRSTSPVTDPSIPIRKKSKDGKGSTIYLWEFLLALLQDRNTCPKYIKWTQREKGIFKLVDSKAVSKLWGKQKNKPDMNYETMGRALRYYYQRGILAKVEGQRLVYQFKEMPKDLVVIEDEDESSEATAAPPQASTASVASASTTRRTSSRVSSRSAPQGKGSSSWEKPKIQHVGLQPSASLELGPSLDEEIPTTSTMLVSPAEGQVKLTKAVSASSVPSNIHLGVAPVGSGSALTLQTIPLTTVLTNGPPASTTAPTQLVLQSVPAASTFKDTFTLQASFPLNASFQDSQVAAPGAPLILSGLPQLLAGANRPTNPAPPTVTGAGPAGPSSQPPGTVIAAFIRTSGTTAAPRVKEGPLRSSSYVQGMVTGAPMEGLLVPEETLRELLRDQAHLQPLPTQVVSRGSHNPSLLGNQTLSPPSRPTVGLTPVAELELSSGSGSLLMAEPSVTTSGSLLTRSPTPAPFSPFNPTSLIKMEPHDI
# In short: as §1
# ELK4 = molecular target: T3, ELK4 (Homo sapiens, UniProt P28324-2 1-405); conditions: protein: recombinant; tags: N-terminal GST; dsDNA, one strand shown
# T3 sequence: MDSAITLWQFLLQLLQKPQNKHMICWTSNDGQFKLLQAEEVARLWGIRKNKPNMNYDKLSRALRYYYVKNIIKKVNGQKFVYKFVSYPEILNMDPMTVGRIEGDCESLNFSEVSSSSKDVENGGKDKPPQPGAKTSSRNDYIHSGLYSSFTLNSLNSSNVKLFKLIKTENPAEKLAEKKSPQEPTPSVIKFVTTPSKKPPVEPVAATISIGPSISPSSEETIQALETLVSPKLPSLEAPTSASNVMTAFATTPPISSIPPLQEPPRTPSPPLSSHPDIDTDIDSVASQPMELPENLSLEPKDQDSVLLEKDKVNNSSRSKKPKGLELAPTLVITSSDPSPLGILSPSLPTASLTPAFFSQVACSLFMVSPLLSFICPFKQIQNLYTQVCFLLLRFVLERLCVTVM
# In short: as §1
# ETV2 = molecular target: T4, ETV2 (Homo sapiens, UniProt O00321 1-342); conditions: protein: recombinant; tags: N-terminal GST; dsDNA, one strand shown
# T4 sequence: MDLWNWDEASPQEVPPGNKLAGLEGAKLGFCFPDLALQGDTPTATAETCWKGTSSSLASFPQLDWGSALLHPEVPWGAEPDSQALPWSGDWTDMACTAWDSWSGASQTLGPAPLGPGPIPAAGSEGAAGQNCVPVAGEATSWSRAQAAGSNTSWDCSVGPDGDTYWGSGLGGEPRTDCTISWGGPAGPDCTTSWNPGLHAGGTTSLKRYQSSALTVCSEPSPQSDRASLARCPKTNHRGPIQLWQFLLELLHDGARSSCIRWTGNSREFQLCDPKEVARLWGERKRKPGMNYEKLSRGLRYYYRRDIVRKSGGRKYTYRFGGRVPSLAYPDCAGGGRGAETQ
# In short: as §1
# ELF3 = molecular target: T5, ELF3 (Homo sapiens, UniProt P78545 1-371); conditions: protein: recombinant; tags: N-terminal GST; dsDNA, one strand shown
# T5 sequence: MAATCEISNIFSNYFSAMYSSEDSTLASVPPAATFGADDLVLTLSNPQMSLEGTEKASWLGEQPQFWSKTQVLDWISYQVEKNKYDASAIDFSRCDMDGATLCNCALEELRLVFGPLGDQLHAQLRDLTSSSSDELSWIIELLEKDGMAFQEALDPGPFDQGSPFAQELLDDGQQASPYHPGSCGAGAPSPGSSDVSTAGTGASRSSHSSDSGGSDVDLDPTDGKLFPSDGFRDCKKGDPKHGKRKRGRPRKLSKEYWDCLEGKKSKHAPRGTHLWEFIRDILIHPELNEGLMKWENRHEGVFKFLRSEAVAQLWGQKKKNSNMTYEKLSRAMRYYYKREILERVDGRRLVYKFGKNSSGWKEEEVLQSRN
# In short: as §1
# CRX = CRX (Homo sapiens, UniProt O43186 1-299); conditions: protein: recombinant; tags: N-terminal GST; dsDNA, one strand shown
# Sequence of CRX (O43186 whole entry): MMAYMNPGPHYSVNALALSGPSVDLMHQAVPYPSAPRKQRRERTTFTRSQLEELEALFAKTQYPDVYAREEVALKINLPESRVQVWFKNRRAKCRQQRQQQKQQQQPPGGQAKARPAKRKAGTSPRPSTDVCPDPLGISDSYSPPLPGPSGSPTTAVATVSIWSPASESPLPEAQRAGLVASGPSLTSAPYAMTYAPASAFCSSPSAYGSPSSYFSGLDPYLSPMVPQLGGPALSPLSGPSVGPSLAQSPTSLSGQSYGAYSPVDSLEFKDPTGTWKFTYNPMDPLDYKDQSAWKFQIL
# In short: as §1
# ETV1 = ETV1 (Homo sapiens, UniProt P50549 1-477); conditions: protein: recombinant; tags: N-terminal GST; dsDNA, one strand shown
# Sequence of ETV1 (P50549 whole entry): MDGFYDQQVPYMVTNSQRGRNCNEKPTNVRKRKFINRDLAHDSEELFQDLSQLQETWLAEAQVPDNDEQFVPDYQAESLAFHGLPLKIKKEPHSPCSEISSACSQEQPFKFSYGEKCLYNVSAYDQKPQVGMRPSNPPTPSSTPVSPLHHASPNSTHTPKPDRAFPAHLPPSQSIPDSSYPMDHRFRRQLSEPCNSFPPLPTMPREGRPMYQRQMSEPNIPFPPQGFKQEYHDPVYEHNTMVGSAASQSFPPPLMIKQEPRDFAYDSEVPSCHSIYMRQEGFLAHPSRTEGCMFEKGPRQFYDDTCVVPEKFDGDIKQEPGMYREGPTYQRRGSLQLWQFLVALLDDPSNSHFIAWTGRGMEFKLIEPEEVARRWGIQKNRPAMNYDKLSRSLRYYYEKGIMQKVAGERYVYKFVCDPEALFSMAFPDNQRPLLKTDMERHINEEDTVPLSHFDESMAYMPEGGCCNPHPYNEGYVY
# In short: as §1
# ERF = molecular target: T6, ERF (Homo sapiens, UniProt P50548 1-548); conditions: protein: recombinant; tags: N-terminal GST; dsDNA, one strand shown
# T6 sequence: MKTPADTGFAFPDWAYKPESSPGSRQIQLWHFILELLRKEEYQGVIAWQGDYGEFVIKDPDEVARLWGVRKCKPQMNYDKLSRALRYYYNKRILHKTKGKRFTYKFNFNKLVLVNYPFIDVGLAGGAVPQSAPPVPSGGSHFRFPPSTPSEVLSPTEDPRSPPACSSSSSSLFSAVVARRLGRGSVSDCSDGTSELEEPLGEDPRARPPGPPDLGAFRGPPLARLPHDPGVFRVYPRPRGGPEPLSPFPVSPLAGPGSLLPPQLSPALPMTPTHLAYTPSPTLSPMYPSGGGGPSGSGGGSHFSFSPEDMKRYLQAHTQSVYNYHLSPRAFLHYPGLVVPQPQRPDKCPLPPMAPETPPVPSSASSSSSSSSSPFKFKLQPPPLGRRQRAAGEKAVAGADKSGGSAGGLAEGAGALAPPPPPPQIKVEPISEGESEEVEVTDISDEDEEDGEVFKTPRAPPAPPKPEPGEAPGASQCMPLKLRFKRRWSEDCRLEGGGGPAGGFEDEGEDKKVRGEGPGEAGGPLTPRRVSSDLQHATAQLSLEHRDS
# In short: as §1
# ETV3L = molecular target: T7, ETV3L (Homo sapiens, UniProt Q6ZN32 1-361); conditions: protein: recombinant; tags: N-terminal GST; dsDNA, one strand shown
# T7 sequence: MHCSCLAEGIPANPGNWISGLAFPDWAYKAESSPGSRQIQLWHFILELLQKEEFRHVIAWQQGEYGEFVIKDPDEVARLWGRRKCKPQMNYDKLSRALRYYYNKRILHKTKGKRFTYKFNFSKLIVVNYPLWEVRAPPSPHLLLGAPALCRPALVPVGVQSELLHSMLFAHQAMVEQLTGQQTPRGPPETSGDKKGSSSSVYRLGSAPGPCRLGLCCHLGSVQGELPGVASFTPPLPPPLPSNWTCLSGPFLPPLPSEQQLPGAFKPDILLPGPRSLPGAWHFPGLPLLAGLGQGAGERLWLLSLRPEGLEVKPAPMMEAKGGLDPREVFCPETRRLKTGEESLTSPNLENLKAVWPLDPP
# In short: as §1
# ETS2 = molecular target: T8, ETS2 (Homo sapiens, UniProt P15036 1-469); conditions: protein: recombinant; tags: N-terminal GST; dsDNA, one strand shown
# T8 sequence: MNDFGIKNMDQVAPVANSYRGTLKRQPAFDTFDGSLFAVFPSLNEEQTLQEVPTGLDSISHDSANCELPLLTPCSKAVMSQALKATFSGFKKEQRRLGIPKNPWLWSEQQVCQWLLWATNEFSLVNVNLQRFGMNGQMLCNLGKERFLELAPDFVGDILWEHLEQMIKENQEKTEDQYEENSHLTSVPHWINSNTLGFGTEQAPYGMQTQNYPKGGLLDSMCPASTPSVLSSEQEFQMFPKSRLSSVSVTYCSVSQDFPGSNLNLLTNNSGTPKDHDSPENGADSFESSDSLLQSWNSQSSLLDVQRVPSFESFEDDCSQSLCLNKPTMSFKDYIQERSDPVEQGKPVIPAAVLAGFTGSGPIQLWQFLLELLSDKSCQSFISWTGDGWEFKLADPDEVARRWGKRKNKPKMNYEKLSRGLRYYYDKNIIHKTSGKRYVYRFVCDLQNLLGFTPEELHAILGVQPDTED
# In short: as §1
# SPDEF = molecular target: T9, SPDEF (Homo sapiens, UniProt O95238 1-335); conditions: protein: recombinant; tags: N-terminal GST; dsDNA, one strand shown
# T9 sequence: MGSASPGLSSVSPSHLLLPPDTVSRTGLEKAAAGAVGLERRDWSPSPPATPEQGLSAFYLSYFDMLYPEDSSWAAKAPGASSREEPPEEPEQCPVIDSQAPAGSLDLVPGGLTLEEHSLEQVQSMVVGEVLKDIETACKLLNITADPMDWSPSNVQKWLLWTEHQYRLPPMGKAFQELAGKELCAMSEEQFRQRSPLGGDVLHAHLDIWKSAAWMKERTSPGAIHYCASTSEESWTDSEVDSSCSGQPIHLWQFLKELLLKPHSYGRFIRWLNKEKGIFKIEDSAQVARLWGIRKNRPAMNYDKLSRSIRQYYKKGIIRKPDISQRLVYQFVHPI
# In short: as §1
# ETV7 = molecular target: T10, ETV7 (Homo sapiens, UniProt Q9Y603 1-341); conditions: protein: recombinant; tags: N-terminal GST; dsDNA, one strand shown
# T10 sequence: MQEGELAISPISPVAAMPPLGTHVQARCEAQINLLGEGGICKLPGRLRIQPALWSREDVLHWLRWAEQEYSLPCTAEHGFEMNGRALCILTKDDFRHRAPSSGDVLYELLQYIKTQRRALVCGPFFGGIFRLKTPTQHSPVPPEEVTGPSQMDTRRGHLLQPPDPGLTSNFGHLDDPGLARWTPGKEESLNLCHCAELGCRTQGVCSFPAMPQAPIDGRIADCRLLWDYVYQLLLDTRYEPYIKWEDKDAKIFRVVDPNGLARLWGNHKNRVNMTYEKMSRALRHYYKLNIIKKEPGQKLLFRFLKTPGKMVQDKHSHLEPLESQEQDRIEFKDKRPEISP
# In short: as §1
# ELF5 = molecular target: T11, ELF5 (Homo sapiens, UniProt Q9UKW6-2 1-255); conditions: protein: recombinant; tags: N-terminal GST; dsDNA, one strand shown
# T11 sequence: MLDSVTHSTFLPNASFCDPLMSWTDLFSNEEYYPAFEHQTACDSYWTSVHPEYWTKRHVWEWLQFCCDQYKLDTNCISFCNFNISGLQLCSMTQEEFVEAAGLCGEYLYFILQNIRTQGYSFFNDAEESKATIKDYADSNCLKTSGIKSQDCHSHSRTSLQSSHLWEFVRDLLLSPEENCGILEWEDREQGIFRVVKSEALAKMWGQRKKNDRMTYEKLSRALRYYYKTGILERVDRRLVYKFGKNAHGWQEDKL
# In short: as §1
# ETV3 = molecular target: T12, ETV3 (Homo sapiens, UniProt P41162-2 1-143); conditions: protein: recombinant; tags: N-terminal GST; dsDNA, one strand shown
# T12 sequence: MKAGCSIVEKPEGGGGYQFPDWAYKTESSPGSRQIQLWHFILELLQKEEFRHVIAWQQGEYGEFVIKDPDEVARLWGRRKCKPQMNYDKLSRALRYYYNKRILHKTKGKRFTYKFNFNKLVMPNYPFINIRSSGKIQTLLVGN
# In short: as §1
# ETV6 = ETV6 (Homo sapiens, UniProt P41212 1-452); conditions: protein: recombinant; tags: N-terminal GST; dsDNA, one strand shown
# Sequence of ETV6 (P41212 whole entry): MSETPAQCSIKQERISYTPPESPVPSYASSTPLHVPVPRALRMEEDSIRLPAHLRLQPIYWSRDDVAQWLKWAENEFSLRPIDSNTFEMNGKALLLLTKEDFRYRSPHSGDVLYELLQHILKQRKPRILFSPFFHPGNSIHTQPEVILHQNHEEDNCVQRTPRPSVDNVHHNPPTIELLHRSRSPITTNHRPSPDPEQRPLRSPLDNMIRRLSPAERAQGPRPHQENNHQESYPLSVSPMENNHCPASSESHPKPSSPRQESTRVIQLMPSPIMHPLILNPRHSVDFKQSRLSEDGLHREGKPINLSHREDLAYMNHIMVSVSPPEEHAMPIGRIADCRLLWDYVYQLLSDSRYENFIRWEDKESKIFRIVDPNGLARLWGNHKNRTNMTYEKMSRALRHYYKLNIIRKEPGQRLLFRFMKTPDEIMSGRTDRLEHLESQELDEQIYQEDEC
# In short: as §1
sequence,measurement,setting,value
TCTGGT,binding signal,FEV,"1.12 fold enrichment (6-mer frequency, TF over GST control)"
same,binding signal,ETV5,"1.28 fold enrichment (6-mer frequency, TF over GST control)"
same,binding signal,HSF1,"1.8 fold enrichment (6-mer frequency, TF over GST control)"
same,binding signal,SPIC,"1.38 fold enrichment (6-mer frequency, TF over GST control)"
same,binding signal,ELF4,"1.28 fold enrichment (6-mer frequency, TF over GST control)"
same,binding signal,ELK4,"1.17 fold enrichment (6-mer frequency, TF over GST control)"
same,binding signal,ETV2,"1.16 fold enrichment (6-mer frequency, TF over GST control)"
same,binding signal,ELF3,"1.34 fold enrichment (6-mer frequency, TF over GST control)"
same,binding signal,CRX,"1.33 fold enrichment (6-mer frequency, TF over GST control)"
same,binding signal,ETV1,"1.1 fold enrichment (6-mer frequency, TF over GST control)"
same,binding signal,ERF,"1.34 fold enrichment (6-mer frequency, TF over GST control)"
same,binding signal,ETV3L,"1.26 fold enrichment (6-mer frequency, TF over GST control)"
same,binding signal,ETS2,"1.16 fold enrichment (6-mer frequency, TF over GST control)"
same,binding signal,SPDEF,"1.28 fold enrichment (6-mer frequency, TF over GST control)"
same,binding signal,ETV7,"1.35 fold enrichment (6-mer frequency, TF over GST control)"
same,binding signal,ELF5,"1.26 fold enrichment (6-mer frequency, TF over GST control)"
same,binding signal,ETV3,"1.29 fold enrichment (6-mer frequency, TF over GST control)"
same,binding signal,ETV6,"1.17 fold enrichment (6-mer frequency, TF over GST control)"
